Data as given in PubChem BioAssay AID1159580 (chemical genetic matrix, 2015).
About 2,000 (36%) of roughly 5,500 compounds were called active. Not shown: some 18% with an inconclusive outcome. No stated cut-off is given here; in the data, active means normalized growth mostly below about 0.91 (no sharp cut-off); inconclusive means no clear call, values can overlap the other calls; inactive means mostly above about 0.92. The list shows a part of the results.

Experiment: chemical genetic growth profiling, strain panel (AID 1159580);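 further: tested at 20 µM; growth read once vehicle control cultures reached saturation at 30 °C; 1 = growth at the plate median or of vehicle wells; lower values mean less growth of the strain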
Conditions: growth OD

Measured: normalized growth

Cc1ccc(C(=O)c2ccc(CC(=O)O)n2C)cc1
inactive: S. cerevisiae deletion strains, locus YJR075W, strain HOC1, hits give low values 1.02 | S. cerevisiae deletion strains, locus YKL009W, strain mrt4, hits give low values 0.958 | S. cerevisiae deletion strains, locus YKL068W, hits give low values 0.99 | S. cerevisiae deletion strains, locus YKL085W, strain MDH1 (second series), hits give low values 0.98 | S. cerevisiae deletion strains, locus YKL085W, strain MDH1, hits give low values 0.98 | S. cerevisiae deletion strains, locus YKL160W, strain elf1, hits give low values 1.01 | S. cerevisiae deletion strains, locus YKL190W, strain CNB1, hits give low values 0.996 | S. cerevisiae deletion strains, locus YKR001C, strain vps1, hits give low values 0.946 | S. cerevisiae deletion strains, locus YKR026C, strain gcn3, hits give low values 1.01 | S. cerevisiae deletion strains, locus YKR091W, strain srl3, hits give low values 1 | S. cerevisiae deletion strains, locus YLL001W, strain dnm1, hits give low values 0.981 | S. cerevisiae deletion strains, locus YLL026W, hits give low values 1.01 | S. cerevisiae deletion strains, locus YLL041C, strain sdh2, hits give low values 1 | S. cerevisiae deletion strains, locus YLR027C, strain aat2, hits give low values 1.02 | S. cerevisiae deletion strains, locus YLR039C, strain RIC1, hits give low values 0.996 | S. cerevisiae deletion strains, locus YLR058C, strain SHM2, hits give low values 1 | S. cerevisiae deletion strains, locus YLR102C, strain apc9, hits give low values 0.973 | S. cerevisiae deletion strains, locus YLR113W, strain HOG1, hits give low values 0.991 | S. cerevisiae deletion strains, locus YLR221C, strain rsa3, hits give low values 0.971 | S. cerevisiae deletion strains, locus YLR258W, strain gsy2, hits give low values 1.01 | S. cerevisiae deletion strains, locus YLR262C, strain YPT6 (second series), hits give low values 0.994 | S. cerevisiae deletion strains, locus YLR262C, strain YPT6, hits give low values 1 | S. cerevisiae deletion strains, locus YLR268W, strain sec22, hits give low values 0.918 | S. cerevisiae deletion strains, locus YLR320W, strain mms22, hits give low values 0.958 | S. cerevisiae deletion strains, locus YLR330W, strain CHS5, hits give low values 1 | S. cerevisiae deletion strains, locus YLR342W, strain FKS1 (second series), hits give low values 0.997 | S. cerevisiae deletion strains, locus YLR342W, strain FKS1, hits give low values 1.02 | S. cerevisiae deletion strains, locus YLR357W, strain rsc2, hits give low values 1.02 | S. cerevisiae deletion strains, locus YLR370C, strain arc18, hits give low values 1 | S. cerevisiae deletion strains, locus YLR371W, strain rom2, hits give low values 0.978 | S. cerevisiae deletion strains, locus YLR384C, strain iki3, hits give low values 1.01 | S. cerevisiae deletion strains, locus YLR418C, strain cdc73, hits give low values 0.968 | S. cerevisiae deletion strains, locus YML016C, strain PPZ1, hits give low values 1.01 | S. cerevisiae deletion strains, locus YML032C, strain rad52, hits give low values 0.969 | S. cerevisiae deletion strains, locus YML120C, strain ndi1, hits give low values 0.982 | S. cerevisiae deletion strains, locus YML124C, strain tub3, hits give low values 0.981 | S. cerevisiae deletion strains, locus YMR058W, strain fet3, hits give low values 1.02 | S. cerevisiae deletion strains, locus YMR078C, strain ctf18, hits give low values 0.97 | S. cerevisiae deletion strains, locus YMR125W, strain sto1, hits give low values 1.01 | S. cerevisiae deletion strains, locus YMR129W, hits give low values 1.02 | S. cerevisiae deletion strains, locus YMR205C, strain PFK2, hits give low values 1.01 | S. cerevisiae deletion strains, locus YMR223W, strain ubp8, hits give low values 0.979 | S. cerevisiae deletion strains, locus YMR231W, strain pep5, hits give low values 1.01 | S. cerevisiae deletion strains, locus YMR307W, strain GAS1, hits give low values 0.991 | S. cerevisiae deletion strains, locus YNL067W, strain RPL9B, hits give low values 1 | S. cerevisiae deletion strains, locus YNL071W, strain lat1, hits give low values 1.02 | S. cerevisiae deletion strains, locus YNL153C, strain GIM3, hits give low values 1 | S. cerevisiae deletion strains, locus YNL183C, strain NPR1, hits give low values 0.928 | S. cerevisiae deletion strains, locus YNL209W, strain ssb2, hits give low values 1.02 | S. cerevisiae deletion strains, locus YNL233W, strain BNI4, hits give low values 1 | S. cerevisiae deletion strains, locus YNL248C, strain rpa49, hits give low values 1.02 | S. cerevisiae deletion strains, locus YNL250W, strain rad50, hits give low values 0.987 | S. cerevisiae deletion strains, locus YNL271C, strain bni1, hits give low values 0.968 | S. cerevisiae deletion strains, locus YNL298W, strain CLA4, hits give low values 0.95 | S. cerevisiae deletion strains, locus YNL307C, strain MCK1, hits give low values 0.956 | S. cerevisiae deletion strains, locus YNL322C, strain KRE1 (second series), hits give low values 1.03 | S. cerevisiae deletion strains, locus YNL322C, strain KRE1, hits give low values 1 | S. cerevisiae deletion strains, locus YNR049C, strain mso1, hits give low values 1 | S. cerevisiae deletion strains, locus YNR052C, strain pop2, hits give low values 0.978 | S. cerevisiae deletion strains, locus YOL006C, strain TOP1, hits give low values 0.969 | S. cerevisiae deletion strains, locus YOL012C, strain htz1 0.918 | S. cerevisiae deletion strains, locus YOL147C, strain pex11, hits give low values 0.974 | S. cerevisiae deletion strains, locus YOR001W, strain rrp6, hits give low values 0.975 | S. cerevisiae deletion strains, locus YOR061W, strain CKA2, hits give low values 1 | S. cerevisiae deletion strains, locus YOR069W, strain VPS5, hits give low values 0.997 | S. cerevisiae deletion strains, locus YOR070C, strain gyp1, hits give low values 1.02 | S. cerevisiae deletion strains, locus YOR080W, strain dia2, hits give low values 1.02 | S. cerevisiae deletion strains, locus YOR083W, strain WHI5, hits give low values 0.974 | S. cerevisiae deletion strains, locus YOR106W, strain vam3, hits give low values 1.04 | S. cerevisiae deletion strains, locus YOR136W, strain idh2, hits give low values 0.989 | S. cerevisiae deletion strains, locus YOR144C, strain elg1, hits give low values 0.979 | S. cerevisiae deletion strains, locus YOR184W, strain ser1, hits give low values 0.956 | S. cerevisiae deletion strains, locus YOR231W, strain MKK1, hits give low values 0.987 | S. cerevisiae deletion strains, locus YOR265W, strain rbl2, hits give low values 1.01 | S. cerevisiae deletion strains, locus YOR270C, strain vph1, hits give low values 0.934 | S. cerevisiae deletion strains, locus YOR290C, strain snf2, hits give low values 1.01 | S. cerevisiae deletion strains, locus YOR316C, strain cot1, hits give low values 0.974 | S. cerevisiae deletion strains, locus YPL051W, strain arl3, hits give low values 1.01 | S. cerevisiae deletion strains, locus YPL055C, strain LGE1, hits give low values 1.02 | S. cerevisiae deletion strains, locus YPL078C, strain atp4, hits give low values 0.995 | S. cerevisiae deletion strains, locus YPL106C, strain sse1, hits give low values 1.03 | S. cerevisiae deletion strains, locus YPL240C, strain hsp82, hits give low values 1.03 | S. cerevisiae deletion strains, locus YPL241C, strain CIN2, hits give low values 1 | S. cerevisiae deletion strains, locus YPL256C, strain CLN2, hits give low values 0.969 | S. cerevisiae deletion strains, locus YPR119W, strain clb2, hits give low values 0.975 | S. cerevisiae deletion strains, locus YPR141C, strain kar3, hits give low values 0.985 | S. cerevisiae deletion strains, locus YPR163C, strain tif3, hits give low values 0.984 | S. cerevisiae deletion strains, locus YPR167C, strain met16, hits give low values 0.973 | S. cerevisiae deletion strains, strain wtn01, hits give low values 0.973 | S. cerevisiae strains, strain wild type, hits give low values 1
